Test results taken from the antibiotic and cytotoxicity screens of Wong et al. (2023).
Screen size: about 39,000 compounds; about 1,500 (3.8%) were called active. Only a selection was taken, and actives are over-represented in it overall.

System: HSkMC (human skeletal muscle cells)
Test: cytotoxicity call (relative viability < 0.9)
Conditions: 10 µM

Compound	cytotoxicity call
C[C@H]1CN([C@@H](C)CO)C(=O)c2cc(NC(=O)Nc3ccc(F)cc3)ccc2O[C@@H]1CN(C)Cc1ccc(-c2ccccc2)cc1	inactive
C[C@@H]1CCCCO[C@H](CN(C)C(=O)CCC(F)(F)F)[C@@H](C)CN([C@H](C)CO)C(=O)c2cc(NC(=O)c3ccccc3)ccc2O1	inactive
CCn1nnc2c1CCN(S(=O)(=O)c1cn(C)cn1)[C@@H]2COC	inactive
C=CCNC(=O)[C@H]1[C@@H]2C(=O)O[C@@H](c3ccccc3)[C@@H](c3ccccc3)N2[C@@H](c2ccc(O)cc2)[C@]12C(=O)Nc1ccc(C#Cc3ccc(OC)cc3)cc12	inactive
C[C@H](CO)N1C[C@H](C)[C@H](CN(C)C(=O)Nc2ccc(C(F)(F)F)cc2)Oc2c(NC(=O)NC3CCCCC3)cccc2C1=O	inactive
C[C@H](CO)N1C[C@H](C)[C@H](CN(C)C(=O)Nc2ccnc(N3CCOCC3)c2)OCc2cn(nn2)CCCC1=O	inactive
COc1ccc(NC(=O)Nc2cccc3c2O[C@@H](CN(C)CC2CCCCC2)[C@H](C)CN([C@@H](C)CO)C3=O)cc1	inactive
CCN(CC)S(=O)(=O)c1nnc[nH]1	inactive
O=C(NO)c1cn(-c2ccc(C[C@H]3C(=O)O[C@@H](Cc4ccccc4)[C@H]4[C@@H]5C=CCCC=C5CN43)cc2)nn1	inactive
C[C@@H]1CN([C@H](C)CO)C(=O)c2cccc(NC(=O)C3CCOCC3)c2O[C@@H]1CN(C)S(=O)(=O)c1cccs1	inactive
C[C@H](CO)N1C[C@H](C)[C@H](CN(C)C(=O)c2ccccc2)OCCCC[C@H](C)Oc2ccc(NS(=O)(=O)c3ccccc3)cc2C1=O	inactive
C[C@H](CO)N1C[C@H](C)[C@@H](CN(C)S(C)(=O)=O)OCCCC[C@H](C)Oc2ccc(NS(=O)(=O)c3cn(C)cn3)cc2C1=O	inactive
COc1ccc(NC(=O)N(C)C[C@@H]2Oc3c(NC(=O)Nc4cccc5ccccc45)cccc3C(=O)N([C@@H](C)CO)C[C@@H]2C)cc1	inactive
C[C@H]1CN([C@@H](C)CO)C(=O)c2cc(NS(=O)(=O)c3ccccc3)ccc2O[C@@H]1CN(C)S(=O)(=O)c1ccc(F)cc1	inactive
C[C@@H]1CN([C@H](C)CO)C(=O)Cc2cc(NC(=O)Nc3cccc4ccccc34)ccc2O[C@H]1CN(C)CC1CCCCC1	inactive
C[C@H]1CCCCO[C@H](CN(C)Cc2ccc(C(F)(F)F)cc2)[C@@H](C)CN([C@@H](C)CO)C(=O)c2cc(NC(=O)Cc3ccccc3)ccc2O1	inactive
COc1ccc(COCC23Oc4ccccc4[C@H]([C@H]2CO[Si](C)(C)C(C)(C)C)n2c(c4ccccc4c(-c4ccccc4)c2=O)N3C)cc1	active
C[C@H]1CCCCO[C@H](CN(C)CC2CC2)[C@@H](C)CN([C@@H](C)CO)C(=O)c2cc(NC(=O)Nc3ccc(C(F)(F)F)cc3)ccc2O1	inactive
C[C@@H]1CN([C@@H](C)CO)C(=O)c2cc(NC(=O)C3CC3)ccc2O[C@H]1CN(C)S(=O)(=O)c1ccc(F)cc1	inactive
COc1ccc(S(=O)(=O)Nc2ccccc2CN(C)C/C=C/c2ccc(Cl)cc2)cc1.O=P(=O)OO	inactive

Compound	cytotoxicity call
CCc1nc(C(N)=O)c(Nc2ccc(N3CCC(N4CCN(C)CC4)CC3)c(OC)c2)nc1NC1CCOCC1	inactive
COc1ccc2c3c([nH]c2c1)[C@H](CO)N(C[C@]13CN(C1)S(=O)(=O)C)C(=O)C1CCOCC1	inactive
COc1cccc(S(=O)(=O)N(C)C[C@H]2Oc3ncc(C#CC(C)C)cc3C(=O)N([C@H](C)CO)C[C@H]2C)c1	inactive
COc1ccc(NC(=O)Nc2ccc3c(c2)CC(=O)N([C@H](C)CO)C[C@@H](C)[C@H](CN(C)Cc2ccc(Cl)c(Cl)c2)O3)cc1	inactive
C[C@@H]1CN([C@H](C)CO)C(=O)c2cc(NC(=O)c3ccncc3)ccc2O[C@@H]1CN(C)S(=O)(=O)c1cn(C)cn1	inactive
FC(F)(F)c1cc(NC(=S)Nc2ccc(Br)cc2-c2nn[nH]n2)cc(C(F)(F)F)c1	active
C[C@@H]1CN([C@@H](C)CO)C(=O)c2cc(NC(=O)C3CC3)ccc2O[C@H]1CN(C)C(=O)Nc1ccc2c(c1)OCO2	inactive
C[C@H]1CN([C@@H](C)CO)C(=O)Cc2cc(NC(=O)Nc3ccc(C(F)(F)F)cc3)ccc2O[C@@H]1CN(C)CC1CCCCC1	active
C[C@@H]1CCCCO[C@@H](CN(C)CC2CC2)[C@H](C)CN([C@H](C)CO)C(=O)c2cc(NC(=O)Cc3ccccc3)ccc2O1	inactive
COc1ccccc1C(=O)Nc1ccc2c(c1)C(=O)N(C)[C@H]1CC[C@@H](CC(=O)NCc3ccc(Cl)c(Cl)c3)O[C@@H]1CO2	active
COc1ccc(S(=O)(=O)Nc2ccc3c(c2)CC(=O)N([C@@H](C)CO)C[C@H](C)[C@@H](CN(C)Cc2ccc(-c4ccccc4)cc2)O3)cc1	inactive
COc1ccc(S(=O)(=O)N(C)C[C@@H]2OCCCC[C@H](C)Oc3ccc(NC(=O)Nc4ccc(C(F)(F)F)cc4)cc3C(=O)N([C@H](C)CO)C[C@@H]2C)cc1	inactive
CCC1OC(=O)C(C)C(=O)C(C)C(OC2OC(C)CC(N(C)C)C2O)C(C)(OC)CC(C)C(=O)C(C)C2N(CCCCn3cnc(-c4cccnc4)c3)C(=O)OC12C (stereo not drawn)	inactive
COc1nc(=NC(=O)NS(=O)(=O)Nc2cccc3cccnc23)nc(OC)[nH]1	active
CN1C(=O)COc2cc(N)ccc21	inactive
CC(C)(C)[S@](=O)N1Cc2cc(C(=O)N3CCCCC3)nc(-c3cccc(C4=CCCC4)c3)c2[C@@H]1CCO	inactive
CO[C@@H]1CN(C)C(=O)c2ccc(NS(C)(=O)=O)cc2OC[C@@H](C)N(S(C)(=O)=O)C[C@H]1C	inactive
COc1cc(NC(=O)c2cccc(-n3cc(NC(=O)Nc4cccc(C)c4)cn3)c2)cc(OC)c1OC	active
C[C@@H]1CN([C@H](C)CO)C(=O)c2cc(NC(=O)Nc3ccccc3)ccc2O[C@@H](C)CCCCO[C@H]1CN(C)Cc1ccc(Cl)c(Cl)c1	active
C[C@@H]1CN([C@@H](C)CO)C(=O)c2c(c3ccccc3n2C)-c2ccccc2CO[C@H]1CN(C)C(=O)c1cc(Cl)cc(Cl)c1	inactive

Compound	cytotoxicity call
COCC(=O)N1[C@@H]2c3ccc(C4=CCCCC4)c(=O)n3C[C@@H]2[C@@H](CO)[C@@H]1C(=O)N1CCN(C)CC1	inactive
O=C(O)[C@@H]1CCCNC1	inactive
Clc1ccc(-c2nnc(Nc3ccccc3)s2)c(Cl)c1	inactive
O=C1N(Cc2ccccc2)Cc2ccccc2C[C@@]12N=C(c1ccc(OCCCO)cc1)O[C@H]2c1ccccc1	active
C[C@H]1CN([C@@H](C)CO)C(=O)c2cc(NC(=O)C3CCCCC3)ccc2O[C@H]1CN(C)Cc1ccc(-c2ccccc2)cc1	inactive
C[C@@H]1CN([C@@H](C)CO)C(=O)c2cc(NC(=O)Cc3cn(C)c4ccccc34)ccc2O[C@@H]1CN(C)C(=O)Nc1cccc2ccccc12	active
CO[C@H](CN(C)C(=O)c1ccc2c(c1)OCO2)[C@@H](C)CN([C@H](C)CO)S(=O)(=O)c1ccc(C)cc1	inactive
COc1ccc(S(=O)(=O)Nc2ccc3c(c2)C(=O)N([C@@H](C)CO)C[C@H](C)[C@@H](CN(C)C(=O)Nc2ccc4c(c2)OCO4)OCCCC[C@H](C)O3)cc1	inactive
C[C@H](CO)N1C[C@H](C)[C@H](CN(C)Cc2ccc(-c3ccccc3)cc2)OCc2ccccc2-c2c(n(C)c3ccccc23)C1=O	active
C[C@H]1CN([C@@H](C)CO)C(=O)c2c(c3ccccc3n2C)-c2ccccc2CO[C@H]1CN(C)C(=O)Nc1ccccc1	inactive
C[C@@H]1CN([C@H](C)CO)C(=O)c2cc(NC(=O)Cc3ccccc3)ccc2O[C@@H]1CN(C)Cc1ccc(Oc2ccccc2)cc1	inactive
C=CCOC(=O)[C@H]1[C@@H]2C(=O)O[C@@H](c3ccccc3)[C@@H](c3ccccc3)N2[C@@H](c2ccc(OCCOC(=O)[C@H]3C[C@H]4C(=O)NCC(=O)N4[C@H]3c3ccc(O)cc3)cc2)[C@]12C(=O)Nc1ccc(I)cc12	inactive
C[C@@H]1CN([C@@H](C)CO)S(=O)(=O)c2ccc(C#CC3(O)CCCC3)cc2O[C@@H]1CN(C)C(=O)Nc1cccc(F)c1	inactive
C[C@@H]1CCCCO[C@@H](CN(C)C(=O)Nc2cccc3ccccc23)[C@@H](C)CN([C@H](C)CO)C(=O)c2cc(NC(=O)Nc3cccc4ccccc34)ccc2O1	inactive
Cc1noc(C)c1NC(=O)Nc1cccc2c1O[C@H](CN(C)S(=O)(=O)c1ccccc1)[C@@H](C)CN([C@@H](C)CO)C2=O	inactive
C[C@H]1CN([C@@H](C)CO)C(=O)Cc2cc(NC(=O)Cn3cnnn3)ccc2O[C@@H]1CN(C)C(=O)NC1CCCCC1	inactive
C[C@@H]1CN([C@@H](C)CO)C(=O)Cc2cc(NS(=O)(=O)c3ccccc3)ccc2O[C@@H]1CN(C)Cc1ccc(Oc2ccccc2)cc1	active
C[C@@H]1CN([C@@H](C)CO)C(=O)c2cccc(NC(=O)Nc3ccc4c(c3)OCO4)c2O[C@@H]1CN(C)Cc1ccc(Oc2ccccc2)cc1	inactive
